D1 ag: Allosteric Agonists of the Human D1 Dopamine Receptor: qHTS | activation, % at 2 µM | AID 504660, 2011 | 1% of 360,000 active | D(1A) dopamine receptor (Homo sapiens), P21728 | HEK293 T-REx D1 cells, calcium flux, agonist mode; further: 0% is about no effect
Target sequence (P21728 whole entry, looked up): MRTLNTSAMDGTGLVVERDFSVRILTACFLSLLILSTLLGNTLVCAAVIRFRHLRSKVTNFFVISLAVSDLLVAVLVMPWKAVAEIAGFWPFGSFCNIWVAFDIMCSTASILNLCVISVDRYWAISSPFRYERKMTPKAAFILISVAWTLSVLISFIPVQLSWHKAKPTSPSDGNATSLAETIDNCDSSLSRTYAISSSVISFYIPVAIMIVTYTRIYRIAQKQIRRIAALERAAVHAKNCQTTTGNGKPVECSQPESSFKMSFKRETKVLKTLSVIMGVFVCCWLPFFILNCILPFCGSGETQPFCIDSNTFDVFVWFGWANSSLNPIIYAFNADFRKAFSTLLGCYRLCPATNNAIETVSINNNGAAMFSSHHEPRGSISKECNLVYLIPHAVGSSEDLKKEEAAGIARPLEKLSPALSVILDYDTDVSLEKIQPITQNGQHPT
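Inducible HEK293 T-REx D1 cells, force-coupled to calcium signalling, were plated at 4000 cells/well with tetracycline and held overnight at 30 C. After no-wash calcium dye loading, compound-evoked calcium rise over 180 s flagged agonists.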
D1 potentiator: Potentiators of Human D1 Dopamine Receptor: qHTS | HEK293 TREx D1 cells, calcium flux, dopamine EC20 potentiation | 0.036% of 360,000 active | potentiation, % at 10 µM | D(1A) dopamine receptor (Homo sapiens), P21728 | AID 504651, 2011; in the data active means potentiation above about 30%; further: 0% is about no effect
TRHR PAM: qHTS for Small Molecule Agonists and Allosteric Enhancers of Human TRH Receptor: Primary Screen for Enhancers; TRHR cells, fluo-8 calcium fluorescence, EC20 TRH enhancement; Thyrotropin-releasing hormone receptor (Homo sapiens), P34981; 0.66% of 360,000 active; enhancement, % at 2 µM; in the data active means enhancement above about 30%; further: 0% is about no effect
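Enhancer read-out: after compound pinning and an initial kinetic agonist-mode read, an EC20 of TRH (10 nM final) was injected and fluo-8 calcium signal (Ex 480/Em 530) followed at 1 s/cycle for 100 cycles in TRHR-expressing cells.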
TRHR ag: qHTS for Small Molecule Agonists and Allosteric Enhancers of Human TRH Receptor: Primary Screen for Agonists; Thyrotropin-releasing hormone receptor (Homo sapiens), P34981; TRHR cells, calcium flux fluo-8, FDSS agonist mode; activation, % at 2 µM; 0.18% of 360,000 active; AID 493084, 2011; further: 0% is about no effect
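Read-out: compound-evoked intracellular calcium rise in TRHR cells, fluo-8 dye, kinetic FDSS fluorescence at 1 s/cycle following a 10-cycle baseline. Cells cultured overnight before dye loading (30 min–1.5 h, RT).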
D1 antag: Antagonist of Human D 1 Dopamine Receptor: qHTS; AID 504652, 2011; D(1A) dopamine receptor (Homo sapiens), P21728; 3.2% of 360,000 active; HEK293 TREx D1 cells, calcium flux, dopamine EC80; stronger effect = lower value; activity change, negative = inhibition, % at 10 µM; in the data active means activity change below about -30%; further: on the % scale 0 is the no-effect control and ±100 the full control effect
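Antagonism measured as reduced calcium response to an EC80 dopamine addition following 180 s compound pre-read; cells were inducible HEK293 Trex D1 plated overnight at 30 C, read kinetically at 1 cycle/sec.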
* hit, by the source's call; . = not tested or not shown. In the library only some 4.6% were active in any assay of this set; here they are far more common. Unless noted, no stated cut-off is given here; in the data, active means activation above about 30%; inactive means the rest.

SMILES | D1 ag | D1 potentiator | TRHR PAM | TRHR ag | D1 antag
C/C=C/c1ccc(OCC(=O)Nc2ccc(C(N)=O)cc2)c(OC)c1 | 1 | -7 | -1 | -1 | -53*
CC1CCc2c(sc(NC(=O)CN3CCN(C(=O)c4ccco4)CC3)c2C#N)C1 (stereo not given) | 6 | -4 | -1 | 0 | -31*
O=C(COC(=O)COc1ccccc1[N+](=O)[O-])Nc1ccccc1Br | 5 | 4 | 2 | 0 | -43*
O=C(O)c1ccc(Cl)c(NCc2ccncc2)c1 | 4 | 0 | 11 | 1 | -8
Cc1cc2oc(C(=O)Nc3sc4c(c3C(=O)NCc3ccccc3)CCCC4)cc(=O)c2cc1C | 1 | 0 | 1 | 1 | 0
O=C(c1cccs1)N1CCCc2cc(NS(=O)(=O)c3ccc(Br)cc3)ccc21 | 1 | 0 | -3 | 0 | -40*
O=C(CCCc1c[nH]c2ccccc12)N[C@@H](Cc1c[nH]c2ccccc12)C(=O)O | 0 | 4 | -5 | 0 | -19
CS(=O)(=O)n1nc(-c2cccnc2)nc1NCc1ccccc1 | -1 | -4 | 1 | 0 | 1
O=C(Cn1ncc(Cl)c(Cl)c1=O)NC1CCCCC1 | 2 | -11 | -3 | 0 | -37*
CCSC1=N/C(=C\c2ccc(C(=O)O)cc2)C(=O)S1 | 2 | -8 | -6 | 0 | -18
CCn1c(CC(=O)Nc2ccccc2)nnc1SCc1nc2ccccc2c(=O)[nH]1 | 1 | -4 | 12 | 0 | 13
COc1ccc(NC(=O)Cn2ncc3c(C)n(Cc4cccc(Cl)c4)c(C)c3c2=O)cc1 | 0 | -2 | 3 | 0 | -5
Cc1cc(OCC(=O)NC(C)C)cc(C)c1Cl | 6 | -5 | 0 | -1 | -31*
CCc1ccc(NC(=O)CSc2ncc(S(=O)(=O)c3cc(C)ccc3C)c(=O)[nH]2)cc1 | 1 | 0 | 1 | 0 | -9
C=C(C)c1cccc(C(C)(C)NC(=O)N2CCN(C)CC2)c1 | 1 | -3 | -3 | 0 | 1
CCOC(=O)c1cc(-c2ccc(C)cc2)n(CCC(=O)Nc2cc(Cl)ccc2C)c1C | 2 | -2 | 1 | 0 | -6
CCCc1cnc2c(c1SCC(=O)Nc1ccccc1F)c(=O)n(C)c(=O)n2C | 4 | 0 | -7 | 0 | .
COc1cc2c(c(OC)c1OC)-c1c(cc3c(c1OC)OCO3)C1OC2[C@@H](C)[C@H]1C (stereo not given in full) | 2 | -2 | 9 | 0 | -46*
COc1ccc(-c2c(C)c3ccc(O)c(CN4CCCC(C)C4)c3oc2=O)cc1OC (stereo not given) | 0 | -2 | 1 | 0 | -16
Cc1ccc2scc(N3CCN(c4ccccc4)CC3)c(=O)c2c1 | 2 | -1 | 5 | 0 | -7
O=C(CSc1c2c(nc3ccccc13)CCC2)Nc1ccc(F)cc1F | -1 | -2 | -8 | -1 | -36*
Cc1oc2c(c1C(=O)Nc1ccc(Cl)cc1F)C1=NCCN1C=N2 | 1 | 3 | -10 | 0 | -7
CC(C)CN1C(=O)c2ccc(NC(=O)c3ccco3)cc2C1=O | 3 | -3 | -7 | 0 | -10
CN(Cc1cccs1)C(=O)/C=C/c1ccccc1[N+](=O)[O-] | 10 | -8 | 13 | 0 | -41*
CN(C)c1ccc(NC(=O)c2ccc3nsnc3c2)cc1 | 1 | -7 | 6 | -1 | 6
SMILES | D1 ag | D1 potentiator | TRHR PAM | TRHR ag | D1 antag
O=C(CSc1ccccc1)N1CCN(c2ccccc2)CC1 | -1 | -5 | -1 | 2 | -34*
COC(=O)Cn1nc(-c2ccc(C)cc2)c2ccccc2c1=O | 1 | -8 | -6 | 0 | -75*
Cn1ccnc1SCC(=O)Nc1cccc(S(=O)(=O)N2CCCCCC2)c1 | 31* | -2 | 10 | 0 | 2
O=C(NC(Nc1nc2ccc([N+](=O)[O-])cc2s1)(C(F)(F)F)C(F)(F)F)c1cccnc1 | 36* | -11 | -4 | 14 | -35*
COc1ccc(CCNC(=O)Nc2cccc([N+](=O)[O-])c2)cc1 | 15 | -6 | -4 | -1 | -34*
Cc1ccc(C(=O)COC(=O)CCS(=O)(=O)c2ccccc2)cc1[N+](=O)[O-] | 1 | -7 | 1 | -1 | -3
CC12CCC(=O)N1C(C(=O)Nc1ccc(F)c(Cl)c1)CS2 (stereo not given) | 1 | -3 | 35* | 0 | 4
O=C(Cn1c(=O)n(-c2ccccc2Cl)c(=O)c2sc3ccccc3c21)NC1CCCC1 | 1 | 0 | -9 | -1 | -5
CCN(C(=O)CN1C(=O)c2ccccc2Sc2ccc(C(=O)OC)cc21)c1cccc(C)c1 | 7 | 2 | 2 | 1 | 10
CN(C(=O)c1cc2sccc2n1C)C1CCCCC1 | 3 | 2 | -1 | 0 | -35*
COc1cccc(NC(=O)Cn2cc(S(=O)(=O)N3CCCC3)c(S(=O)(=O)N3CCCC3)c2)c1 | 8 | 4 | 5 | 0 | -5
CCN(CC)c1ccc2cc(C(C)=O)c(=O)oc2c1 | 146* | 0 | -2 | 67* | 7
COC(=O)c1scc(-c2ccc(C)cc2)c1S(=O)(=O)Nc1ccc(OC(F)(F)F)cc1 | 2 | -8 | 0 | 1 | -31*
O=C(O)Cc1sc(N/N=C\c2ccncc2)nc1-c1ccccc1 | 31* | -7 | 1 | 23 | -4
CCOc1ccc(/C=C/c2nc(C#N)c(N(C)C)o2)cc1 | 2 | 0 | -9 | -2 | 1
COc1cccc(NC(=O)c2sc3nc(C)c(C(=O)Nc4ccc(C)cc4C)c(-c4ccccc4Cl)c3c2N)c1 | 10 | 0 | -2 | 1 | -31*
C/C=C/c1ccc(OC(C)=O)c(OC)c1 | -4 | -1 | 2 | -1 | 9
CCC(C)C(NC(=O)c1ccccc1NC(=O)c1ccc(OC)cc1)C(=O)NCCCn1ccnc1 (stereo not given) | 2 | 0 | 39* | 0 | 5
O=C(O)c1ccc(-n2c(/C=C/c3ccccc3)nc3ccccc3c2=O)cc1 | 0 | 12 | -7 | 0 | -5
CSc1ccc(/C=N/NC(=O)CN2CCN(Cc3ccc(Cl)cc3)CC2)cc1 | 38* | -6 | 5 | -1 | -13
Cc1c(Cl)c([N+](=O)[O-])nn1CCCC(=O)Nc1cccc(Cl)c1 | 4 | 8 | -3 | 0 | -32*
